# Screening data as filed in PubChem.
# Shiga toxin inh: Shiga toxin inhibition; actives 9.2% (n = 290,000); Vero cells, Shiga toxin protein synthesis inhibition reporter; inhibition, % at 38.7 µM; in the data active means inhibition mostly above about 28%, no sharp cut-off; inactive means mostly below about 43%; further: 0% is about no effect
# Marburg entry inh: inhibitors of Marburg virus binding or cell entry | actives 1.8% (n = 300,000) | Marburg virus pseudotyped entry inhibition, cell reporter | Potency, µM (top dose mostly 37.8 µM), for the others: at the highest dose activity change, negative = inhibition, hits mostly inhibitors; calls by dose curve; tested in HEK293 cells; further: potency means the concentration at half of the fitted maximal effect; on the % scale 0 is the no-effect control and ±100 the full control effect
# Cycloheximide cs: affects cycloheximide protein synthesis inhibition readout, counter-screen; cell reporter, cycloheximide protein synthesis inhibition counterscreen; max response, %; actives 12% (n = 300,000); AID 2314; in the data active means max response mostly above about 13%, no sharp cut-off; inactive means mostly below about 14%; further: read at 38.3 µM for the half of the compounds with a filed dose; 0% is about no effect
# Vaccinia mCherry: vaccinia inhibition (mCherry reporter). Potency, µM (series often up to 36.5 µM), for the others: at the highest dose activity change, negative = inhibition, actives largely listed as inhibitors. actives 0.63% (n = 310,000). Vaccinia virus mCherry reporter infection, fluorescence; calls by dose curve; tested in A549 cells; further: potency means the concentration at half of the fitted maximal effect; on the % scale 0 is the no-effect control and ±100 the full control effect; nearly all actives have a fitted effect of over 35% in size
# Vaccinia Venus: inhibitors of vaccinia virus (Venus reporter); actives 0.46% (n = 330,000); Potency, µM (highest dose often 36.5 µM), for the others: at the top dose activity change, negative = inhibition, most hits filed as inhibitors; Vaccinia virus Venus reporter expression, fluorescence; AID 720580; calls by dose curve; tested in A549 cells; further: potency means the concentration at half of the fitted maximal effect; on the % scale 0 is the no-effect control and ±100 the full control effect; nearly all actives have a fitted effect of over 30% in size
# LASV entry inh: Lassa virus entry inhibition; AID 540256; Lassa virus pseudotype entry inhibition, cell reporter; actives 1.2% (n = 300,000); Potency, µM (highest dose often 37.9 µM), for the others: top-dose activity change, negative = inhibition, usual class: inhibitors; calls by dose curve; tested in HEK293 cells; further: potency means the concentration at half of the fitted maximal effect; on the % scale 0 is the no-effect control and ±100 the full control effect; nearly all actives have a fitted effect of over 50% in size
# The depositor's hits bear a star; i = inactive; ? = inconclusive; · = no result shown; + = active, no number; [ ] = remark or other dose. The entries come from a sample that favours hits as a whole.
SMILES,Shiga toxin inh,Marburg entry inh,Cycloheximide cs,Vaccinia mCherry,Vaccinia Venus,LASV entry inh
Cc1ccc(C(=O)NC(=C(Cl)Cl)S(=O)(=O)c2ccccc2)cc1,161*,?,103*,·,·,?
CCOC(=O)c1ccc(NC(=S)NCCC2=CCCCC2)cc1,-3,?,3,-1%,-8%,-27%
COc1ccccc1Oc1ncnc2c1oc1ccccc12,23,-18%,21*,-4%,-2%,-27%
CCN(CC)S(=O)(=O)c1ccc(-c2nnc(SCC(=O)N3c4ccccc4CC3C)o2)cc1 (centres undefined),-5,-14%,3,0.63µM*,?,?
NC(=O)c1cccc2c3c([nH]c12)CCCC3,87*,4%,36*,-6%[1.46 µM],?,27%
Cn1cccc1C(=O)OCc1cc(Cl)cc2c1OCOC2,145*,?,62*,·,·,29%
O=C(NCCN1CCCC1)c1ccccc1Cl,-13,·,1,·,·,·
NC(=O)[C@@H]1CCCN1Cc1nc(-c2ccc(C(F)(F)F)cc2)no1,12,·,16*,·,·,·
O=C(NCC1CCN(C(=O)c2ccc([N+](=O)[O-])cc2)CC1)c1ccc([N+](=O)[O-])cc1,0,-12%[46.1 µM],13,3%,4%,·
COc1ccc(/C=C2\C(=O)NC(=S)N2C(=O)c2ccc(F)cc2)cc1,-2,?,2,-13%,109%,9%
CSc1ccc(C(=S)N2CCCC2)cc1,25,·,16*,·,·,·
O=C(N/N=C\c1cccnc1)c1ccc(Cl)s1,20,·,11,·,·,·
Cc1ccccc1C(=O)NC1CCN(Cc2ccccc2)CC1,19,-19%[46.1 µM],-3,i,5%,-5%
O=C(Cc1ccc(Br)cc1)NNC(=O)Nc1ccc(Cl)cc1,18,?,-1,i,-7%,-22%[46.1 µM]
CCCc1ncc(CN2CCCC(C(=O)Nc3ccc(-c4cccc(OC)c4)cc3)C2)cn1 (centres undefined),15,·,20*,·,·,·
CCC(C)(C)n1nnnc1C(C(C)C)N(Cc1cccnc1)Cc1ccco1 (centres undefined),-5,?,-6,-26%,4%,16%[46.1 µM]
O=C(Cn1[nH]c(=O)c2ccccc2c1=O)NC1CCCCCC1,19,9%,17,·,-24%,-2%
Cc1cc(C)c(S(=O)(=O)NCC(c2cccs2)S(=O)(=O)c2ccccc2)c(C)c1 (centres undefined),·,·,·,-23%,-14%,?
CN(C)CCCOc1ccc(C(C)(C)c2ccccc2)cc1,-6,13µM*,-2,·,·,?
O=C(NCCCN1CCN(c2cccc(Cl)c2)CC1)c1sc2ncccc2c1-n1cccc1,·,·,·,-22%,-18%,-12%[46.1 µM]
CCc1ccc(C(=O)CSc2nc(-c3ccccc3)nc3c2CCCC3)cc1,·,?,·,-3%,-6%,12%[46.1 µM]
COc1ccc(NC(=O)c2ccccc2)c([N+](=O)[O-])c1,74*,-7%[46.1 µM],32*,i,-10%,5%
CCn1cc(Br)c(C(=O)Nc2cccc(Cl)c2)n1,73*,2%,18*,i,-5%,9%
COc1ccc(N2CC(C(=O)NC3CCCCC3)CC2=O)cc1 (centres undefined),2,3%[46.1 µM],-9,-13%,-18%,16%
CC(C)(C)c1ccc(/C=C/C(=O)Nc2nncs2)cc1,56*,?,63*,-17%,-11%,?
SMILES,Shiga toxin inh,Marburg entry inh,Cycloheximide cs,Vaccinia mCherry,Vaccinia Venus,LASV entry inh
CC(=O)OCC(=O)Nc1ccc(N=Nc2ccccc2)cc1,76,-28%,38*,?,?,?
CCn1cc2nc(SCC(=O)Nc3ccc(OC)cc3OC)n(Cc3ccc(Cl)cc3)c(=O)c2n1,·,?,·,-17%,-22%,?
COC(=O)N/N=C(\C)c1ccc(Br)cc1,-4,?,12,·,-9%,3%
COc1cccc2cc(C(=O)N3CCN(c4ccc(C)cc4C)CC3)c(=O)oc12,19,4%,3,-25%,?,·
O=C(NNc1nc2cc3c(cc2s1)OCO3)c1cccc(F)c1,+,?,61*,-21%,-15%,14%
CC(C)NC(=O)N1CCCN(c2nc3ccc(Cl)cc3s2)CC1,37,-23%,32*,-17%,-29%,-3%
CC(=O)Nc1ccc(-c2cn3cc(C)ccc3n2)cc1,61*,?,42*,-6%,-23%,?
COc1ccc2c(C)nc(N/C(N)=N/S(=O)(=O)c3ccc(C)cc3)nc2c1,-7,?,-2,-29%,-24%,?
COc1ccc(C(=O)C2CCCN(C3Cc4ccccc4C3)C2)c(OC)c1 (centres undefined),74*,?,24*,-15%,9%,-14%
CN1CCCC(CNC(=O)c2cnn(-c3ncc4c(n3)-c3ccccc3CC4)c2C2CC2)C1 (centres undefined),·,·,·,-19%,-1%,·
